A selection: hits, their analogues and other compounds. The true share with any hit is near 7.3%.
NPC1 prom act: NPC1 promoter activation; 320,000 tested, 2.4% active; Huh7 NPC1 promoter luciferase reporter, 24 h; AID 485313; Potency, µM (titrated, usually from 9.22 µM), actives largely listed as activators; further: nearly all actives have a fitted effect of over 60% in size
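Stable NPC1-promoter luciferase Huh7 line; cpd (DMSO) 24 h, 37 °C, 5% CO2; Amplite luciferase reagent 10 min RT; luminescence readout. qHTS format.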
FLuc modulator: counter-screen for miR-21 project: firefly luciferase inhibitors or activators; purified FLuc, Km substrates, luminescence inhibition; 360,000 tested, 6.9% active; P08659; Potency, µM (series often up to 57.5 µM), actives largely listed as inhibitors; AID 588342; further: nearly all actives have a fitted effect of over 55% in size
Target sequence (P08659 whole entry, looked up): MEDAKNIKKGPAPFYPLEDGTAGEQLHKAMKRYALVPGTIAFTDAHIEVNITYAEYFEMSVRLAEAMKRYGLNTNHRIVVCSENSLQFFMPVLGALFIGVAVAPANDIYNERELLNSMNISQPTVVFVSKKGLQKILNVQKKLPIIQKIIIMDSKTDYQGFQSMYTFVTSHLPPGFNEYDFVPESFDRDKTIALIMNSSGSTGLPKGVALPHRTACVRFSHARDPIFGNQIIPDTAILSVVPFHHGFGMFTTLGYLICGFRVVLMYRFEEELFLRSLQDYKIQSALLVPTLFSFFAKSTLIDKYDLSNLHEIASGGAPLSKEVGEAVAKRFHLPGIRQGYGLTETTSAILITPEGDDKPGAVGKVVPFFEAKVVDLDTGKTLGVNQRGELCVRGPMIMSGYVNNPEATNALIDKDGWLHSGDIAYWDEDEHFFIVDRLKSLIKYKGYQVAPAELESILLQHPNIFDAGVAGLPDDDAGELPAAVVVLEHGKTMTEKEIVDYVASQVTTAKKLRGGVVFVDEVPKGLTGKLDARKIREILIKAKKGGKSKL
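Biochemical qHTS of compounds, final roughly 60 µM downward over six points, against 10 nM purified firefly luciferase using Km concentrations of substrates (10 uM D-luciferin, 10 uM ATP) in Tris acetate pH 7.5 buffer; luminescence output.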
ELG1 genotoxic: induces genotoxicity in HEK293T cells with luciferase-tagged ELG1; HEK293T ELG1-luciferase reporter, luminescence, 16 h; Potency, µM (doses to about 46 µM), actives largely listed as activators; 330,000 tested, 1.3% active; AID 504466; further: nearly all actives have a fitted effect of over 60% in size
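DMSO vehicle served as control against compound-treated ELG1-luciferase HEK293T cells; exposure lasted 16 hr at 37 °C and 5% CO2, followed by ONE-Glo luminescence detection after 30 min.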
KinaseGlo FLuc: Kinase-Glo luciferase inhibition (counter-screen). Q27757. Kinase-Glo luciferase, ATP luminescence, 8 min. Potency, µM (top dose mostly 38.3 µM), actives largely listed as inhibitors. 200,000 tested, 0.28% active. AID 1379; further: nearly all actives have a fitted effect of over 60% in size
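Recombinant Kinase-Glo luciferase, 10 uM ATP (linear range), luciferin; imidazole pH 7.2 / KCl / MgCl2 / Tween / BSA buffer; 8 min RT; luminescence.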
Rab9 prom act: activates the Rab9 promoter; Huh7 Rab9 promoter-luciferase reporter, luminescence, 24 h; Potency, µM (highest dose often 9.22 µM), hits mostly activators; 320,000 tested, 2.8% active; AID 485297; further: nearly all actives have a fitted effect of over 60% in size
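Stable Rab9-luc Huh7, 1500 cells/well, 2 h settle; cmpd in DMSO, 24 h, 37 °C/5% CO2; luciferase reagent 10 min RT; luminescence.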
SMN2 splice enh: increases expression of the SMN2 splice variant. HEK293 SMN2-luciferase splicing reporter, luminescence, 30-36 h. Potency, µM (titrated, usually from 46.1 µM), usual class: activators. 210,000 tested, 2.8% active; further: nearly all actives have a fitted effect of over 55% in size
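HEK293 cells carry an SMN2 minigene-luciferase reporter in which exon 7 inclusion puts luciferase in frame. Cells were seeded at 2000 cells/well, attached for 10-12 hours, then exposed to compounds for 30-36 hours at 37C before ONE-Glo luminescence.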
Hits are given with their value; i = inactive; ? = inconclusive; nt = not tested or not shown; [ ] = another dose, or the depositor's remark. The call rests on the fitted dose curve; in most records, active means well fitted curve in the direction sought with a large enough effect; inconclusive means small, poorly fitted or top-dose-only effect, or another doubt; inactive means no such curve, though single readings can be large; an effect the other way counts as inactive or inconclusive.

SMILES	NPC1 prom act	FLuc modulator	ELG1 genotoxic	KinaseGlo FLuc	Rab9 prom act	SMN2 splice enh
CSc1ncccc1C(=O)OCC(=O)NC(N)=O	i	i	i	i	i	i
CCOC(=O)c1ccccc1NS(=O)(=O)c1ccc(N2CCCCS2(=O)=O)cc1	nt	i	nt	nt	nt	nt
Cc1ccc(O)c(NC(=O)c2noc3c2CCc2ccccc2-3)c1	?	i	23µM	i	?	i
O=C(Nc1ccc(Cl)c(Cl)c1)Nc1ccccc1C(=O)O	0.35µM	0.54µM	2.3µM	i	0.32µM	4.5µM
N#C/C(=C\N1CCOCC1)c1ccccc1	i	i	i	i	i	i
CCCCOc1ccc(-n2nc(C)cc2C)nn1	?	17µM	i	i	?	i
Cn1c(CO)cnc1SCc1ccc(Cl)cc1	3.55µM	i	i	i	?	i
O=C1OCCC1Sc1nnc(-c2ccco2)o1 (stereo not drawn)	i	i	i	i	i	i
COc1ccc(C2CC(c3ccc(OC)cc3O)=NN2C(=O)c2ccccc2)cc1 (stereo not drawn)	i	i	i	nt	i	nt
COc1ccc(C2NC(=O)CS2)cc1OC (stereo not drawn)	i	i	i	i	i	i
Cc1ccc(-n2ncc(C(=O)NCCCN3CCc4ccccc4C3)c2C2CCN(C(=O)OC(C)(C)C)CC2)cc1C	nt	i	nt	nt	nt	nt
CCN(c1ccccc1)S(=O)(=O)c1ccc(NC(=O)c2nc(SC)ncc2Cl)cc1	nt	i	nt	nt	nt	i
Cc1ccc2nc(NC(=S)NC(=O)c3ccco3)sc2c1	1.4µM	0.48µM	?	i	3.5µM	11µM
COc1ccc(NC(=S)NC(=O)C2CCC2)cc1	?	17µM	?	nt	4.5µM	nt
Cc1ccc(-n2cnc3cc(C(=O)NCCC4=CCCCC4)ccc32)c(C)c1	nt	i	nt	nt	nt	nt
CCC(=O)OCn1nnc2ccccc2c1=O	i	i	i	i	i	i
Cc1cc(F)ccc1NC(=O)C1CCCN(S(=O)(=O)c2ccc3c(c2)CCCC(=O)N3)C1 (stereo not drawn)	nt	i	nt	nt	nt	nt
O=c1cccccc1NN=C1CCCCC1	i	12µM	i	nt	i	nt
Cc1ccccc1NC(=O)CSc1nc2c(oc3ccccc32)c(=O)n1-c1ccccc1F	nt	i	nt	nt	nt	i
Cc1cnc(NC(=O)c2ccc3ncsc3c2)s1	1.26µM	3.01µM	?	nt	0.708µM	nt
C/C(=C\c1ccccc1)C(=O)NCCc1ccccc1	1.4µM	3.4µM	4.6µM	i	0.71µM	11µM
COc1ccc(-c2cc(C(=O)OC(C)C(=O)Nc3c(C)n(C)n(-c4ccccc4)c3=O)c3ccccc3n2)cc1 (stereo not drawn)	i	13µM	i	i	i	i
O=C(COC(=O)c1cccnc1)c1ccc(Cl)c(Cl)c1	i	17µM	i	i	i	i
O=C(Nc1ccccc1)c1ccc(NCC2CCCO2)c([N+](=O)[O-])c1 (stereo not drawn)	?	?	i	i	?	18µM
CCOC(=O)c1c(NC(C)=O)c2c3c(sc2n1Cc1nc(-c2ccccc2OCC)oc1C)CCCC3	nt	i	nt	nt	nt	i
SMILES	NPC1 prom act	FLuc modulator	ELG1 genotoxic	KinaseGlo FLuc	Rab9 prom act	SMN2 splice enh
O=C(COc1ccc(Br)cc1Br)NC(=O)NC1CCCC1	3.55µM	9.53µM	?	i	3.55µM	14.1µM
COc1cccc(Nc2nnc(SCc3nc4ccccc4s3)s2)c1	?	13µM	i	i	?	i
Cn1c(N)c(C(=O)Nc2ccc3ccccc3c2)sc1=S	1.8µM	?	?	i	2.2µM	?
Cc1ccc2c(c1)c1c(c(=O)n(Cc3ccccc3)c(=O)n1Cc1cccc(F)c1)n2C	nt	i	nt	nt	nt	nt
Cc1cc(=O)n2[nH]c(SCc3ccccc3)nc2n1	i	?	i	i	i	i
COc1ccccc1CNC(=O)CCc1c(C)nn(-c2ccc(N3CCCCC3)nn2)c1C	nt	i	nt	nt	nt	nt
CC(C)(C)OC(=O)N1CCC(c2nnc(SCc3ccccc3)o2)CC1	nt	i	nt	nt	nt	i
Cc1onc(-c2ccccc2Cl)c1C(=O)Nc1nc2ccc(S(C)(=O)=O)cc2s1	i	12µM	i	i	i	i
CCN(CC)C(=O)Oc1ccc2c(=O)c(-c3ccc(OC)cc3)coc2c1	1.8µM	8.5µM	i	i	?	i
CCOC(=O)N1CCC(NC(=O)Cn2cc3c(n2)CCC(C)C3)CC1 (stereo not drawn)	i	i	i	i	i	i
Cc1cccc(OCc2nc(CC(=O)Nc3ccc(C)c(C)c3)cs2)c1	nt	i	nt	nt	nt	nt
CC(=O)Oc1cc(-c2coc3cc(OC(C)=O)c(OC(C)=O)c(OC(C)=O)c3c2=O)cc(OC(C)=O)c1OC(C)=O	nt	nt	nt	i	nt	i
Cc1cccc2cc3ccc4ccccc4c3cc12	nt	nt	nt	i[7.66 µM]	nt	i[9.22 µM]
CCN(CC)c1ccc2nc3c4ccccc4c(=O)cc-3oc2c1	0.56µM	0.48µM	0.82µM	nt	1.1µM	nt
CC(C)c1ccc(/C=C2\SC(=S)N(CCC(=O)NCCCn3ccnc3)C2=O)cc1	i	2.4µM	i	nt	i	nt
Cc1ccc(O)c(NC(=O)c2onc(C)c2Cl)c1	i	16.9µM	?	nt	i	nt
CCOc1ccc2nc(SCC(=O)NCc3ccc4c(c3)OCO4)[nH]c2c1	i	i	i	i	i	i
COc1ccc(N2C(=O)c3ccccc3NC2c2ccccc2O)cc1 (stereo not drawn)	1.4µM	i	?	nt	1.3µM	nt
COc1ccc2sc3ccccc3c(=O)c2c1	?	6.75µM	?	i	?	i
Cc1cc(=O)cc(C)n1-c1ccc(Cl)cc1	i	i	i	i	i	i
Cc1cc(C=C2C(=O)c3ccccc3C2=O)c(C)n1-c1ccc(Cl)cc1	i	0.67µM	4.6µM	i	i	i
Cc1c(C(=O)Nc2nc3ccccc3[nH]2)oc2ccc(Br)cc12	i	7.6µM	?	nt	?	nt
CNS(=O)(=O)c1cccc(C(=O)OCc2csc(-c3ccccc3)n2)c1	i	?	i	i	i	i
Nc1nonc1C(=O)N/N=C/c1cccc([N+](=O)[O-])c1	i	12µM	i	i	i	i
C/C(=N\NC(=O)c1ccc(Cl)cc1)c1cccc(NC(=O)c2cccnc2)c1	i	3.01µM	i	i	?	?
SMILES	NPC1 prom act	FLuc modulator	ELG1 genotoxic	KinaseGlo FLuc	Rab9 prom act	SMN2 splice enh
O=C(Nc1cccc2ncccc12)c1cc2ccccc2o1	i	?	i	i	i	i
Cc1c(Cl)cccc1-c1ccc(/C=C(\C#N)c2nc3ccccc3[nH]2)o1	nt	?	nt	nt	nt	i
Cc1cc(C)c(NC(=O)Cn2c(=O)n(Cc3ccco3)c(=O)c3ccc(C(=O)NC4CCCC4)cc32)c(C)c1	nt	i	nt	nt	nt	?
CCN(CC)S(=O)(=O)c1ccc(N2CCOCC2)c(NC(=O)COc2ccc(C#N)cc2)c1	i	15µM	i	nt	i	nt
Cc1ccc(N2CC(NC(=O)c3cccs3)CC2=O)cc1C (stereo not drawn)	nt	i	nt	nt	nt	nt
O=C(NCCc1ccccc1)c1ccc2c(c1)N(Cc1ccc(Cl)cc1)C(=O)c1ccccc1S2(=O)=O	nt	i	nt	nt	nt	i
COc1ccccc1CCc1nnc(CCC(=O)N(C)Cc2cccc3cnccc23)o1	3.98µM	12µM	i	i	2.82µM	nt
CCn1c(-c2cc(-c3cccc(OC)c3)nc3ccccc23)n[nH]c1=S	i	24µM	i	i	i	i
O=C(c1ccccc1)n1c(=S)nc2ccccn21	1µM	0.43µM	0.33µM	nt	3.5µM	nt

Screens (PubChem BioAssay)
